Among the data in ChEMBL document CHEMBL4513141, “CO-ADD screening of NIH (USA) - Clinical Collection” (2021) are Inhibition values, retold here.

Potency and affinity values are given separately.

One test concerns Klebsiella pneumoniae. Conditions: Concentration 20 uM; ASSAY_TEST Inhibition of Bacterial Growth; detection method Absorption (OD600); MEDIA CAMHB; plate type 384well; NBS; CORNING #3640; time 18 hr.
A further test concerns Candida albicans. Conditions: 20 µM.
In the next test the test system is Cryptococcus neoformans. Conditions: Concentration 20 uM; ASSAY_TEST Inhibition of Fungal Growth; detection method Resazurin; Absorption (OD600-OD570); plate type 384well; NBS; CORNING #3640.

A word on the Inhibition: it is the relative decrease from the control value, in per cent. For the compound `Cc1nc2n(c(=O)c1CCN1CCC(c3noc4cc(F)ccc34)CC1)CCCC2` [RISPERIDONE], the figures for the Inhibition in the test on Klebsiella pneumoniae, with Candida albicans and in the test with Cryptococcus neoformans were 4.8%, 0.09% and -0.58%, respectively.

With `OCc1cccnc1` [NICOTINYL ALCOHOL], the Inhibition in the test with Klebsiella pneumoniae is 6.16%; in the test on Candida albicans, 2.84%; with Cryptococcus neoformans it was -7.14%.

In the case of `C#C[C@]1(O)CC[C@H]2[C@@H]3[C@H](C)CC4=C(CCC(=O)C4)[C@H]3CC[C@@]21C` [TIBOLONE], the Inhibition is 12.38% with Klebsiella pneumoniae, 6.29% in the test on Candida albicans and -2.16% in the test on Cryptococcus neoformans.

Turning to `CC1CCN(CCCC(=O)c2ccc(F)cc2)CC1.Cl`, the Inhibition is 24.05% in the test on Klebsiella pneumoniae, 2.99% in the test on Candida albicans and -4.29% in the test on Cryptococcus neoformans.

As for `CN(C)CCCSc1ccccc1NC(=O)/C=C/c1ccccc1.Cl.O`, the figures for the Inhibition in the test on Klebsiella pneumoniae, with Candida albicans and in the test with Cryptococcus neoformans were 18.81%, 2.74% and -8.97%, respectively.

As for `Cl.O=C1CN2Cc3c(ccc(Cl)c3Cl)N=C2N1` [ANAGRELIDE HYDROCHLORIDE], the Inhibition was 18.04% in the test on Klebsiella pneumoniae, 3.23% with Candida albicans and -6.07% in the test with Cryptococcus neoformans.

Take `CCOC(=O)[C@H](CCc1ccccc1)N[C@@H](C)C(=O)N1[C@H](C(=O)O)C[C@@H]2CCC[C@@H]21`: the Inhibition in the test on Klebsiella pneumoniae is 20.74%; in the test on Candida albicans it was 1.9%; with Cryptococcus neoformans, -1.7%.

In the case of `Cc1onc(-c2ccccc2)c1-c1ccc(S(N)(=O)=O)cc1` [VALDECOXIB], the Inhibition turned out to be 13.38% in the test on Klebsiella pneumoniae, 1.13% in the test with Candida albicans and 0.76% in the test with Cryptococcus neoformans.

Turning to `Cl.NC12CC3CC(CC(C3)C1)C2` [AMANTADINE HYDROCHLORIDE], the Inhibition in the test on Klebsiella pneumoniae is 13.94%; in the test on Candida albicans, 3.06%; in the test on Cryptococcus neoformans it was -3.67%.

With `CN1CCCCC1CCN1c2ccccc2Sc2ccc([S+](C)[O-])cc21.O=S(=O)(O)c1ccccc1` (stereo unspecified) [MESORIDAZINE BESYLATE], the Inhibition in the test with Klebsiella pneumoniae is -1.64%; in the test with Candida albicans it was 4.29%; in the test with Cryptococcus neoformans it was 2.61%.

As for `Nc1ccn([C@@H]2O[C@H](CO)[C@@H](O)[C@@H]2O)c(=O)n1` [CYTARABINE], the Inhibition was 5.64% in the test on Klebsiella pneumoniae, 2.79% with Candida albicans and -8.77% in the test on Cryptococcus neoformans.

Take `CCCN[C@H]1CCc2nc(N)sc2C1` [PRAMIPEXOLE]: the Inhibition in the test with Klebsiella pneumoniae was 5.86%; in the test with Candida albicans, 5.21%; in the test on Cryptococcus neoformans it was -0.71%.

Take `CC(C(=O)O)c1cccc(C(=O)c2ccccc2)c1` (stereo unspecified) [KETOPROFEN]: the Inhibition is 8.94% in the test with Klebsiella pneumoniae, 5.45% in the test on Candida albicans and -5.87% with Cryptococcus neoformans.

Regarding `Cc1ncc([N+](=O)[O-])n1CC(O)CCl` (stereo unspecified) [ORNIDAZOLE], the Inhibition with Klebsiella pneumoniae was 14.36%; with Candida albicans, 2.15%; in the test with Cryptococcus neoformans it was -1.25%.

Turning to `NC(=O)N1c2ccccc2C=Cc2ccccc21` [CARBAMAZEPINE], the Inhibition was 5.59% in the test on Klebsiella pneumoniae, 4.45% in the test on Candida albicans and -2.39% in the test with Cryptococcus neoformans.

Turning to `CC(=O)OCC(=O)NCCCOc1cccc(CN2CCCCC2)c1.Cl` [ROXATIDINE ACETATE HYDROCHLORIDE], the Inhibition is 15.18% in the test on Klebsiella pneumoniae, 3.06% in the test with Candida albicans and -4.65% with Cryptococcus neoformans.

With `CS(=O)(=O)c1ccc(-c2cc(Br)sc2-c2ccc(F)cc2)cc1` [DUP-697], the Inhibition in the test on Klebsiella pneumoniae was 2.25%; in the test with Candida albicans, 5.12%; in the test with Cryptococcus neoformans it was -8.07%.

`CC(C)(S)C(N)C(=O)O` (stereo not drawn) [DL-PENICILLAMINE]: the Inhibition is 8.23% in the test with Klebsiella pneumoniae, 3.66% in the test on Candida albicans and -9.16% in the test on Cryptococcus neoformans.

On to `CCCCC(=O)OC1(C(=O)CO)CCC2C3CCC4=CC(=O)CCC4(C)C3C(O)CC21C` (stereo unspecified), for which the Inhibition in the test on Klebsiella pneumoniae was 9.82%; with Candida albicans, 3.16%; with Cryptococcus neoformans, -1.86%.

In the case of `CCC[C@@H]1C[C@@H](C(=O)N[C@@H]([C@H]2O[C@H](SC)[C@H](O)[C@@H](O)[C@H]2O)[C@@H](C)O)N(C)C1.Cl.O` [LINCOMYCIN HYDROCHLORIDE], the values for the Inhibition with Klebsiella pneumoniae, in the test on Candida albicans and in the test on Cryptococcus neoformans were 17.37%, 4.06% and -3.42%, respectively.

As to `CC(=O)/N=c1/sc(S(N)(=O)=O)nn1C` [METHAZOLAMIDE], the Inhibition in the test with Klebsiella pneumoniae was 3.3%; in the test on Candida albicans, 3.37%; in the test on Cryptococcus neoformans, -3.07%.

For the compound `CC1=C(C(=O)O)N2C(=O)[C@@H](NC(=O)[C@H](N)c3ccccc3)[C@H]2SC1.O` [CEPHALEXIN], the Inhibition in the test on Klebsiella pneumoniae is 2.49%; in the test on Candida albicans it was 2.01%; in the test on Cryptococcus neoformans, 4.2%.

As for `CCCc1c(OCCCCc2nnn[nH]2)ccc(C(C)=O)c1O` [TOMELUKAST], the results for the Inhibition in the test on Klebsiella pneumoniae, with Candida albicans and with Cryptococcus neoformans were 5.45%, 4.49% and 3.29%, respectively.

Consider `CC(C)(C(=O)O)c1ccc(C(O)CCCN2CCC(C(O)(c3ccccc3)c3ccccc3)CC2)cc1.Cl` (stereo unspecified) [FEXOFENADINE HYDROCHLORIDE], for which the figures for the Inhibition in the test on Klebsiella pneumoniae, in the test on Candida albicans and in the test with Cryptococcus neoformans were 13.11%, 1.18% and -7.41%, respectively.

For the compound `Cl.Nc1c2c(nc3ccccc13)CCCC2` [TACRINE HYDROCHLORIDE], the Inhibition in the test on Klebsiella pneumoniae was 15.67%; with Candida albicans, 1.65%; with Cryptococcus neoformans it was -5.28%.

`CO[C@H]1O[C@@H]2O[C@@]3(C)CC[C@H]4[C@H](C)CC[C@@H]([C@H]1C)[C@@]24OO3`: the Inhibition in the test with Klebsiella pneumoniae is 9.17%; in the test with Candida albicans, 19.1%; in the test on Cryptococcus neoformans, 6.04%.

As for `O=c1c(O[C@@H]2O[C@H](CO)[C@H](O)[C@H](O)[C@H]2O)c(-c2ccc(O)c(O)c2)oc2cc(O)cc(O)c12` [HYPEROSIDE], the Inhibition in the test on Klebsiella pneumoniae is 17.1%; in the test on Candida albicans it was 1.21%; with Cryptococcus neoformans it was -13.27%.
